Source: PubChem
FEN1 inhibitor = blocks human flap endonuclease 1; P39748; AID 588795; Potency, µM (titrated, usually from 114 µM), most hits filed as inhibitors; Recombinant FEN1 flap cleavage, fluorescence, 15 min; 390,000 compounds, 0.35% hits; note: nearly all actives have a fitted effect of over 65% in size
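Recombinant FEN1 (10 nM) was preincubated with pin-transferred compounds for 15 min at room temperature, then flap DNA substrate (50 nM final) was added. Plates were read at 0 and 15 min, and normalized concentration–response data were fitted to a four-parameter Hill equation.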
TCR act = T cell receptor activation; primary human leukocytes, anti-CD3, IL-2 HTRF, 48 h; Potency, µM (highest dose often 9.22 µM), usual class: activators; 330,000 tested, under 10 active
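TCR engagement came from a-CD3 beads alone, with compounds added to primary human leukocytes for 48 hr. Secreted IL-2 bridged europium cryptate- and d2-labelled anti-IL-2 antibodies, giving FRET emission at 665nm after 320nm excitation.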
WRN helicase inh = inhibitors of human WRN helicase; 360,000 compounds, 0.46% hits; WRN helicase unwinding, fluorescent forked duplex, kinetic; AID 651768; Q14191; Potency, µM (series often up to 114 µM), hits mostly inhibitors; note: nearly all actives have a fitted effect of over 55% in size
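Screening of the MLSMR collection measured strand separation of a quenched forked DNA duplex (100 nM) by 20 nM WRN with 2 mM ATP, all final. Compounds were preincubated with enzyme 15 min at room temperature.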
PLK1 PBD block = PLK1 (human) polo-box domain binding inhibition. 360,000 compounds, 2.8% hits. AID 720504. Plk1 PBD binding of FITC phosphopeptide, fluorescence polarization. P53350. Potency, µM, hits mostly inhibitors; note: series mostly up to about 57 µM; nearly all actives have a fitted effect of over 65% in size
VDR inhibitor = inhibitors of human vitamin D receptor | AID 504847 | Potency, µM, hits mostly inhibitors | VDR-SRC2-3 peptide fluorescence polarization, 2 h | P11473 | 400,000 compounds, 0.93% hits
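Fluorescence polarization assay measuring small-molecule disruption of VDR binding to the coregulator peptide SRC2-3. Compounds were pin-transferred (23 nl) into the reagent mix and incubated 2 h at room temperature before reading.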
PI5P4K alpha inh = blocks human PI5P4K alpha kinase activity; PI5P4Kalpha enzyme, ADP-Glo luminescence, 60 min; active compounds read low; max response, %; 330,000 compounds, 1.2% hits; active = max response of -50% or lower; inconclusive = between -30% and -50%; inactive = -30% or higher; note: value at the top dose of about 77 µM
Target sequence (P48426 whole entry, looked up): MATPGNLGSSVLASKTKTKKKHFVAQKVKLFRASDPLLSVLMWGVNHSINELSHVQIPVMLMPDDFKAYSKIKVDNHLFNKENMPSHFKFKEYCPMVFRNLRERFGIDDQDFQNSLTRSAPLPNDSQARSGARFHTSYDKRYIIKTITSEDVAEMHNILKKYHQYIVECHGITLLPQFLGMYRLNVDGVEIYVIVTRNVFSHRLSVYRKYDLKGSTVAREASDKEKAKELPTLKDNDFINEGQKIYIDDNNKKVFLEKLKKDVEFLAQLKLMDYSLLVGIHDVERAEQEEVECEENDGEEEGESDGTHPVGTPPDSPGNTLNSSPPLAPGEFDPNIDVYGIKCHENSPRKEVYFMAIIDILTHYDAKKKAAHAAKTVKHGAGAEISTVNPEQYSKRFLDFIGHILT
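PI5P4Kalpha ADP-Glo assay; 5 microM ATP final; 60 min RT reaction; HEPES pH 7.4/EGTA/CHAPS, 5% DMSO; controls lacking substrate or enzyme; luminescent end-point.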
Numbers stand for hits; [ ] = dose if it differs, or a comment. This is a sample that favours compounds with a hit; in the whole collection about 3.7% have one here. Unless noted, calls come from the whole dose curve; as a rule, active = well fitted curve in the direction sought with a large enough effect; inconclusive = small, poorly fitted or top-dose-only effect, or another doubt; inactive = no such curve, though single readings can be large; an effect the other way counts as inactive or inconclusive.

How did CNC(=O)C(=O)Nc1nc(C23CC4CC(CC(C4)C2)C3)cs1 do in these assays?
FEN1 inhibitor: inactive; TCR act: inactive; WRN helicase inh: inactive; PLK1 PBD block: 30µM; VDR inhibitor: inactive; PI5P4K alpha inh: inactive

How did O=c1c(Cl)c(O)c2cccc3c4ccccc4n1c23 do in these assays?
FEN1 inhibitor: inconclusive; TCR act: inactive; WRN helicase inh: inactive; PLK1 PBD block: inactive; VDR inhibitor: inconclusive; PI5P4K alpha inh: -57

What do the screens show for `CC(C(=O)Nc1ccccc1)C(=O)Nc1ccccc1`?
FEN1 inhibitor: inactive; TCR act: inactive; WRN helicase inh: inactive; PLK1 PBD block: inactive; VDR inhibitor: inactive; PI5P4K alpha inh: inactive

What do the screens show for `O=C1/C(=C\c2ccc(O)cc2)SC(=S)N1Cc1ccccc1`?
FEN1 inhibitor: inactive; TCR act: inactive; WRN helicase inh: inactive[11.6 µM]; PLK1 PBD block: inactive; VDR inhibitor: inactive; PI5P4K alpha inh: inactive

Results for COc1ccc(-c2c[n+]3c(n2-c2ccccc2)CCCCC3)cc1 ?
FEN1 inhibitor: inactive; TCR act: inactive; WRN helicase inh: inactive; PLK1 PBD block: 29.9µM; VDR inhibitor: inactive; PI5P4K alpha inh: inactive

What do the screens show for `Cc1ccc2c(c1)-c1c(ssc1=S)C(C)(C)N2C(=O)CSC1=NCCS1`?
FEN1 inhibitor: inactive; TCR act: inactive; WRN helicase inh: inactive; PLK1 PBD block: inactive; VDR inhibitor: inactive

Results for Cc1ccc(S(=O)(=O)c2ncccc2N)cc1 ?
FEN1 inhibitor: inactive; TCR act: inactive; WRN helicase inh: inactive; PLK1 PBD block: inactive; VDR inhibitor: inactive; PI5P4K alpha inh: inactive

How did Cc1[nH]n(-c2ccccc2)c(=O)c1C(C[N+](=O)[O-])c1ccc(Br)cc1 (configuration not stated) do in these assays?
FEN1 inhibitor: inactive; TCR act: inactive; WRN helicase inh: inconclusive; PLK1 PBD block: 27µM; VDR inhibitor: inconclusive; PI5P4K alpha inh: inactive

Results for CCOc1nc2cccc(C(=O)OC(C)OC(=O)OC3CCCCC3)c2n1Cc1ccc(-c2ccccc2-c2nn[nH]n2)cc1 (configuration not stated) ?
VDR inhibitor: 45µM

What do the screens show for `CCN(CCC(=O)O)c1ccc(/C=C/c2ccnc3ccccc23)cc1`?
FEN1 inhibitor: inactive

How did Cc1ccc(C(=O)N/C(=C\c2cn(S(=O)(=O)N(C)C)c3ccccc23)C(=O)NCCCn2ccnc2)cc1 do in these assays?
FEN1 inhibitor: inactive; TCR act: inactive; WRN helicase inh: inactive; PLK1 PBD block: 29.9µM; VDR inhibitor: inactive; PI5P4K alpha inh: inactive

How did CCCCn1c(=O)[nH]c2nc3cc(N)ccc3nc2c1=O do in these assays?
FEN1 inhibitor: inconclusive; TCR act: inactive; WRN helicase inh: 50µM; PLK1 PBD block: 4.7µM; VDR inhibitor: inconclusive; PI5P4K alpha inh: -66

What do the screens show for `C=CCn1c(C)csc1=Nc1ccc(C(C)=O)cc1`?
FEN1 inhibitor: inactive; TCR act: inactive; WRN helicase inh: inactive; PLK1 PBD block: inactive; VDR inhibitor: inactive; PI5P4K alpha inh: inactive

How did CCN(CC)C(=O)c1sc2c(c1C)c(=O)n(-c1ccc(OC)cc1OC)c(=O)n2CC(=O)c1ccc(Cl)cc1 do in these assays?
FEN1 inhibitor: inactive; VDR inhibitor: inactive

How did O=c1[nH]c(=O)c2nnc(N/N=C/c3ccccc3F)nc2[nH]1 do in these assays?
FEN1 inhibitor: inactive; TCR act: inactive; WRN helicase inh: inactive; PLK1 PBD block: inactive; VDR inhibitor: inactive; PI5P4K alpha inh: -88

How did O=C(CCCCn1c(=O)c2ccccc2n(Cc2ccc(Cl)cc2)c1=O)NCc1ccccc1Cl do in these assays?
FEN1 inhibitor: inactive; VDR inhibitor: inactive

What do the screens show for `COC(=O)/C=C/COc1ccccc1[N+](=O)[O-]`?
FEN1 inhibitor: inconclusive; TCR act: inactive; WRN helicase inh: inactive; PLK1 PBD block: 3.4µM; VDR inhibitor: inconclusive; PI5P4K alpha inh: -67

Results for CCN(C(=O)CN1C(=O)S/C(=C\c2ccc(F)cc2)C1=O)C1CCS(=O)(=O)C1 (configuration not stated) ?
FEN1 inhibitor: inactive; TCR act: inactive; WRN helicase inh: inactive; PLK1 PBD block: 30µM; VDR inhibitor: inactive; PI5P4K alpha inh: inactive

How did CC(=O)c1ccc(NS(=O)(=O)c2cc3c(cc2C)N(C)CCO3)cc1 do in these assays?
FEN1 inhibitor: inactive; TCR act: inactive; WRN helicase inh: inactive; PLK1 PBD block: 24µM; VDR inhibitor: inactive; PI5P4K alpha inh: inactive

What do the screens show for `Cc1ccc(-c2nnn(CC(=O)Nc3nnc(C(C)C)s3)n2)cc1`?
FEN1 inhibitor: inactive; TCR act: inactive; WRN helicase inh: inactive; PLK1 PBD block: 26.7µM; VDR inhibitor: inactive; PI5P4K alpha inh: inactive

Results for CCOc1cc(-c2ccc(OC(=O)c3ccccc3F)cc2)cc(=O)c2c(C)oc(C)c12 ?
FEN1 inhibitor: inactive; VDR inhibitor: inactive

How did COc1ccc(CNC(=O)C2CCN(C(=O)[C@@H]3Cc4ccccc4CN3)CC2)cc1 do in these assays?
FEN1 inhibitor: inactive; TCR act: inactive; WRN helicase inh: inactive; PLK1 PBD block: 6µM; VDR inhibitor: inconclusive; PI5P4K alpha inh: inactive

How did O=C(OC1CCN(c2ncc(C(F)(F)F)cc2Cl)CC1)c1ccc(Cl)cc1 do in these assays?
FEN1 inhibitor: inactive; TCR act: inactive; WRN helicase inh: inactive; PLK1 PBD block: inactive; VDR inhibitor: inactive; PI5P4K alpha inh: inactive

How did COc1ccc(Nc2ncnc3c2cnn3Cc2ccccc2)cc1OC do in these assays?
FEN1 inhibitor: inactive; TCR act: inactive; WRN helicase inh: inactive; PLK1 PBD block: inactive; VDR inhibitor: inactive

What do the screens show for `CCCCN1CC2([N+](=O)[O-])C=CC(=O)C([N+](=O)[O-])(C1)C2CC(=O)c1ccccc1` (configuration not stated)?
FEN1 inhibitor: inactive; TCR act: inactive; WRN helicase inh: inactive; PLK1 PBD block: inactive; VDR inhibitor: inconclusive; PI5P4K alpha inh: inactive

How did COc1ccc(-c2nc3scc(CCNS(=O)(=O)c4cccc(C(C)=O)c4)n3n2)cc1 do in these assays?
FEN1 inhibitor: inactive; VDR inhibitor: inactive

How did O=C(C[N+]12CCCc3cccc(c31)CCC2)c1ccc(Cl)c2ccccc12 do in these assays?
FEN1 inhibitor: inactive

Results for CCCCN1C(=O)C(O)(CC(=O)c2ccc(C(C)(C)C)cc2)c2ccccc21 (configuration not stated) ?
FEN1 inhibitor: inactive; VDR inhibitor: inactive

What do the screens show for `CSC1=NSC2=NC(=O)/C(=C/c3coc4ccc(O)cc4c3=O)C(=N)N12`?
FEN1 inhibitor: 45µM; TCR act: inactive; WRN helicase inh: 45µM; PLK1 PBD block: inconclusive; VDR inhibitor: inconclusive; PI5P4K alpha inh: -74

How did Cn1nc(-c2ccc(Cl)cc2)c2cc(C(=O)NC3CC3)sc21 do in these assays?
FEN1 inhibitor: inactive; TCR act: inactive; WRN helicase inh: inactive; PLK1 PBD block: 30µM; VDR inhibitor: inconclusive; PI5P4K alpha inh: inactive

What do the screens show for `COC(=O)c1ccc(Oc2nc(NC(C)C)nc(NC(C)C)n2)cc1`?
FEN1 inhibitor: inactive; TCR act: inactive; WRN helicase inh: inactive; PLK1 PBD block: inactive; VDR inhibitor: inactive; PI5P4K alpha inh: inactive

Results for CCCC1=Nc2cc(C(=O)NCc3ccccc3)ccc2Sc2ccccc21 ?
FEN1 inhibitor: inactive; VDR inhibitor: inactive

Results for Cc1ccc(CCNc2nc3c(S(=O)(=O)c4ccccc4)nnn3c3ccsc23)cc1 ?
FEN1 inhibitor: 89µM; VDR inhibitor: inactive
